# Laboratory results taken from the supplement of paper PMC6607015.
# Where a name gives a salt, the structure may show the parent alone.
# Key:
# Conditions in all cases: compound concentration in added solution (µM; 5 µl added to 20 µl cells): 10; 18 h
# [1] = tested on: A431; assay: LBPA endosome anti-LBPA integrated intensity (sum per cell), Z-score; higher = more LBPA staining
# How it was run: (§1)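 Per-cell integrated LBPA or filipin intensity, whole-cell or within LBPA endosomes, is expressed as Z-scores normalised in AcuityXpress. HeLa MZ or A431 cells, 3,500 per well in 20 µl, sat on 5 µl of 10 µM compound solution in duplicate 384-well imaging plates for 18 h. They were then fixed in 4% PFA, stained, imaged in four 20× fields per well and segmented using MetaXpress.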
# [2] = tested on: HeLa MZ; assay: as above
# How it was run: as §1
# [3] = tested on: A431; assay: whole-cell filipin (free cholesterol) integrated intensity, Z-score; higher = more cholesterol staining
# How it was run: as §1
# [4] = tested on: HeLa MZ; assay: as above
# How it was run: as §1
# [5] = tested on: A431; assay: filipin (cholesterol) integrated intensity within LBPA endosomes, Z-score; higher = more cholesterol in LBPA endosomes
# How it was run: as §1
# [6] = tested on: HeLa MZ; assay: as above
# How it was run: as §1
Compound,LBPA endosome anti-LBPA integrated intensity (z-score) [1],LBPA endosome anti-LBPA integrated intensity (z-score) [2],whole-cell filipin (z-score) [3],whole-cell filipin (z-score) [4],filipin (z-score) [5],filipin (z-score) [6]
Nc1ncnc2c1ncn2[C@@H]1O[C@H](CO)[C@@H](O)[C@@H]1O [Vidarabine],-0.521,0.0226,-0.393,0.669,-0.496,-0.54
C[C@@H](O)[C@H]1C(=O)N2C(C(=O)O)=C(S[C@@H]3CN[C@H](C(=O)N(C)C)C3)[C@H](C)[C@H]12 [Meropenem],-0.501,-0.52,0.0963,-0.649,-0.531,-0.725
O=C(O)[C@H]1/C(=C/CO)O[C@@H]2CC(=O)N21 [Potassium clavulanate],-0.48,-0.536,0.227,-0.0014,-0.358,-0.433
CN(C)CC/C=C1/c2ccccc2COc2ccc(CC(=O)O)cc21 [Olopatadine hydrochloride],-0.245,0.672,0.305,0.861,-0.37,-0.275
NC[C@@H]1O[C@H](O[C@H]2[C@@H](O)[C@H](O[C@@H]3[C@@H](O)[C@H](N)C[C@H](N)[C@H]3O[C@H]3O[C@H](CO)[C@@H](O)[C@H](O)[C@H]3N)O[C@@H]2CO)[C@H](N)[C@@H](O)[C@@H]1O [Paromomycin sulfate],-0.396,-0.465,-0.35,-0.208,-0.425,-0.447
N[C@@H](Cc1ccc(O)c(O)c1)C(=O)O [Levodopa],-0.339,-0.518,-0.462,-0.115,-0.332,-0.358
CC1(C)S[C@@H]2[C@H](NC(=O)[C@H](C(=O)O)c3ccsc3)C(=O)N2[C@H]1C(=O)O [Ticarcillin sodium],-0.466,-0.401,-0.165,-0.157,-0.403,-0.501
CC(=O)N(CC(C)C(=O)O)c1c(I)cc(I)c(N)c1I (configuration not stated) [Iocetamic acid],-0.0668,-0.0236,-0.0512,0.178,-0.262,-0.476
"CN1[C@@H]2CC[C@H]1C[C@@H](OC(=O)C(O)c1ccccc1)C2 (mixture of isomers) [Homatropine hydrobromide (R,S)]",-0.625,-0.216,-0.825,-0.838,-0.591,-0.57
Oc1c(Cl)cc(Cl)c2cccnc12 [Chloroxine],-0.792,-1.58,-0.709,-1.27,-0.75,-0.803
Cc1ccc(S(=O)(=O)NC(=O)NN2CC3CCCC3C2)cc1 (configuration not stated) [Gliclazide],-0.621,-1.17,-0.806,-0.679,-0.555,-0.64
O=C1C(O)=C([C@H]2CC[C@H](c3ccc(Cl)cc3)CC2)C(=O)c2ccccc21 [Atovaquone],-0.63,-0.824,-0.408,-0.361,-0.555,-0.654
CS(=O)(=O)c1ccc(C2=C(c3ccccc3)C(=O)OC2)cc1 [Rofecoxib],-0.672,-1.7,-1.07,-0.451,-0.59,-0.599
CC(=O)[C@H]1CC[C@H]2[C@@H]3CC=C4C[C@@H](O)CC[C@]4(C)[C@H]3CC[C@]12C [Pregnenolone],2.84,2.65,1.33,1.33,2.1,1.2
O=C1NCN(c2ccccc2)C12CCN(CCCC(c1ccc(F)cc1)c1ccc(F)cc1)CC2 [Fluspirilen],2.78,1.04,1.65,1.64,4.57,4.14
COc1ccccc1N1CCN(CC(O)COc2cccc3ccccc23)CC1 (configuration not stated) [Naftopidil dihydrochloride],0.776,1.7,0.857,0.537,0.575,0.742
O=C(N[C@H](CO)[C@H](O)c1ccc([N+](=O)[O-])cc1)C(Cl)Cl [Chloramphenicol],-0.509,-0.731,-0.952,-1.01,-0.558,-0.762
CN(C)CCC=C1c2ccccc2C=Cc2ccccc21 [Cyclobenzaprine hydrochloride],2.59,2.51,1.71,0.233,2.57,2.22
Nc1nc2c(ncn2COC(CO)CO)c(=O)[nH]1 [Ganciclovir],-0.282,0.382,-0.0797,0.0803,-0.332,-0.411
CCN1CCCC1CNC(=O)c1cc(S(N)(=O)=O)ccc1OC (configuration not stated) [Sulpiride],-0.472,-0.315,-0.817,-0.434,-0.518,-0.501
CCCCC[C@H](O)/C=C/[C@@H]1[C@@H](C/C=C\CCCC(=O)O)[C@@H](O)C[C@H]1O [Dinoprost trometamol],-0.294,-0.303,-0.632,-0.582,-0.462,-0.236
CCN(CC)CCCC(C)Nc1ccnc2cc(Cl)ccc12 (configuration not stated) [Chloroquine diphosphate],3.38,2.38,0.0406,0.105,0.896,1.26
